These results are taken from ChEMBL document CHEMBL2218924, “A broad activity screen in support of a chemogenomic map for kinase signalling research and drug discovery” (Biochem J, 2013).

For assay [1], the target named is ALK tyrosine kinase receptor (Homo sapiens) (UniProt Q9UM73). Particulars: at 10 µM.
Assay [2] concerns the target T1, AMP-activated protein kinase (AMPK) alpha-1/beta-1/gamma-1 (Homo sapiens) (UniProt P54619+Q9Y478+Q13131). As to conditions: at 1 µM.
Assay [3] has as its target T1, AMP-activated protein kinase (AMPK) alpha-1/beta-1/gamma-1 (Homo sapiens). Particulars: at 10 µM.
Assay [4] has as its target T2, AMP-activated protein kinase, AMPK (Homo sapiens) (UniProt P54646+O43741+P54619+Q9UGJ0+Q9Y478+Q13131+Q9UGI9). Particulars: at 1 µM.
In assay [5] the target is T2, AMP-activated protein kinase, AMPK (Homo sapiens). As to conditions: at 10 µM.
The target of assay [6] is T3, NUAK family SNF1-like kinase 1 (Homo sapiens) (UniProt O60285).
T3 sequence (whole entry): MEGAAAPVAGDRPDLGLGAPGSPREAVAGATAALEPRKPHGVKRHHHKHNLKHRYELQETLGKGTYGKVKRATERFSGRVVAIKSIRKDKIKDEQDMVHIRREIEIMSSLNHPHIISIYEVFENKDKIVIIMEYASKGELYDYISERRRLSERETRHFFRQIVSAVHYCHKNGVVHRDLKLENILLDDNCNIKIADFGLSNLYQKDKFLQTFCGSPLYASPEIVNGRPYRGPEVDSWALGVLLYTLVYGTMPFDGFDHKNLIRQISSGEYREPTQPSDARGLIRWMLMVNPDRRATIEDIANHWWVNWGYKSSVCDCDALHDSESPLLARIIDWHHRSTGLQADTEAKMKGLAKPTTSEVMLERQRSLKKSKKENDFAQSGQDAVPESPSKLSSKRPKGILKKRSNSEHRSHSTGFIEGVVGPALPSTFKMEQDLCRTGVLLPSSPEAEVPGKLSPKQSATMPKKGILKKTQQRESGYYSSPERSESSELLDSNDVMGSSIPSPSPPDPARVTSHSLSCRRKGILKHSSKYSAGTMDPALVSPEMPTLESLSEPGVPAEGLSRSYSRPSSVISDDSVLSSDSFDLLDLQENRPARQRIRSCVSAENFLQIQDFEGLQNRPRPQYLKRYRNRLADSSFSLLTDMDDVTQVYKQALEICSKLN
As to conditions: at 1 µM.

The target in assay [7] is T3, NUAK family SNF1-like kinase 1 (Homo sapiens). As to conditions: at 10 µM.
Assay [8] concerns the target T4, Mitogen-activated protein kinase kinase kinase 5 (Homo sapiens) (UniProt Q99683).
T4 sequence (whole entry): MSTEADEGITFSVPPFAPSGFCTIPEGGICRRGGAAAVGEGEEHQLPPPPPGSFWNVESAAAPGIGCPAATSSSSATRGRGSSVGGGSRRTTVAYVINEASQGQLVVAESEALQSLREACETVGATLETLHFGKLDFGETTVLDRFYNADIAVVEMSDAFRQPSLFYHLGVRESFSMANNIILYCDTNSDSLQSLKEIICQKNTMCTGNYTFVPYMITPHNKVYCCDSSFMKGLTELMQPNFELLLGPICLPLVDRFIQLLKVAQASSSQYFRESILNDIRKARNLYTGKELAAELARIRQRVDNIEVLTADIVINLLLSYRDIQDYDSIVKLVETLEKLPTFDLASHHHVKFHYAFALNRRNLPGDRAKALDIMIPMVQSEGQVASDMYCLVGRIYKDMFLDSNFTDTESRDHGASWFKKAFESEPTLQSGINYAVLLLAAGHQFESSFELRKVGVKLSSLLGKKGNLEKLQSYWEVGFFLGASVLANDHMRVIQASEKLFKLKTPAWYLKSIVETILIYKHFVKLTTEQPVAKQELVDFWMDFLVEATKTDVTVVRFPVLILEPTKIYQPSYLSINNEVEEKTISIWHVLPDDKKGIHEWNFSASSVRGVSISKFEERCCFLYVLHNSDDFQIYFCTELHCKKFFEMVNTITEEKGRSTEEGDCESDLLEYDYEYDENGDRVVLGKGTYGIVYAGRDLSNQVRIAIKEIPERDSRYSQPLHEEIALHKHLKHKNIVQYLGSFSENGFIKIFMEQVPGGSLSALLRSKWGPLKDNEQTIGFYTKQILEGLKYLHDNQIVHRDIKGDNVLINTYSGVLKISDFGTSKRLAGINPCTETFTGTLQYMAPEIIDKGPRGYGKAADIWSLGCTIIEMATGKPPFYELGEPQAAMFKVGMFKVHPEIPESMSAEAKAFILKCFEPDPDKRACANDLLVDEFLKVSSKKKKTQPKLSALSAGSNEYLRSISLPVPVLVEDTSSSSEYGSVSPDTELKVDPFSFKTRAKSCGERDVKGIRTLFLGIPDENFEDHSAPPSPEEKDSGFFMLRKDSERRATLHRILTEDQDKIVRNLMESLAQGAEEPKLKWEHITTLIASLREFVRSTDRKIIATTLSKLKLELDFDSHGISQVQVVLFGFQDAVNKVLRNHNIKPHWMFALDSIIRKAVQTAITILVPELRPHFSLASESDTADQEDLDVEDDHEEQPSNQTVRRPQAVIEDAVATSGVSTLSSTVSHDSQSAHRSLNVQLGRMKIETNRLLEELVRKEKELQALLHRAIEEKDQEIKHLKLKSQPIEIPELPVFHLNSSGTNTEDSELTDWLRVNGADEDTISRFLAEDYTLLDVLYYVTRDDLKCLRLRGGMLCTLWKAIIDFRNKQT
Particulars: at 1 µM.

Assay [9] has as its target Platelet-derived growth factor receptor beta (Homo sapiens) (UniProt P09619). Particulars: at 1 µM.
Assay [10] has the same target. Particulars: at 10 µM.
Assay [11] concerns the target T5, 3-phosphoinositide-dependent protein kinase 1 (Homo sapiens) (UniProt O15530).
T5 sequence (whole entry): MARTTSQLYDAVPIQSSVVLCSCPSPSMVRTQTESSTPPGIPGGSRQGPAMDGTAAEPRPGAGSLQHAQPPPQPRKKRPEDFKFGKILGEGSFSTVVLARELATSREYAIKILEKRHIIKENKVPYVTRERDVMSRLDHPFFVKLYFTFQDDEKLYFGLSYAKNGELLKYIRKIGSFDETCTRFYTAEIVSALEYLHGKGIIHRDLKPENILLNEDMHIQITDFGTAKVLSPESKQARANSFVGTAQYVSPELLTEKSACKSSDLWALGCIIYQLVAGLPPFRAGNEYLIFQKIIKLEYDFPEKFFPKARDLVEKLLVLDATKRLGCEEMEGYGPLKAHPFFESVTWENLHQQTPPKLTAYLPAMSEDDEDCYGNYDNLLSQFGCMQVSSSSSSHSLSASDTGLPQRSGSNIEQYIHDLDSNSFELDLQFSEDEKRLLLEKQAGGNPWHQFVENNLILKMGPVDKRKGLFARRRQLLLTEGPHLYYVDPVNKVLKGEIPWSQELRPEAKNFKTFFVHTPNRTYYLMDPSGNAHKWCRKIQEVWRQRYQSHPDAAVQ
As to conditions: at 1 µM.

Assay [12] has as its target T5, 3-phosphoinositide-dependent protein kinase 1 (Homo sapiens). As to conditions: at 10 µM.
For assay [13], the target named is cAMP-dependent protein kinase catalytic subunit alpha (Homo sapiens) (UniProt P17612). Particulars: at 1 µM.
For assay [14] the target is unchanged. As to conditions: at 10 µM.
Assay [15] deals with RAC-gamma serine/threonine-protein kinase (Homo sapiens) (UniProt Q9Y243). As to conditions: at 1 µM.
Chain of RAC-gamma serine/threonine-protein kinase (Homo sapiens) (Q9Y243 whole entry): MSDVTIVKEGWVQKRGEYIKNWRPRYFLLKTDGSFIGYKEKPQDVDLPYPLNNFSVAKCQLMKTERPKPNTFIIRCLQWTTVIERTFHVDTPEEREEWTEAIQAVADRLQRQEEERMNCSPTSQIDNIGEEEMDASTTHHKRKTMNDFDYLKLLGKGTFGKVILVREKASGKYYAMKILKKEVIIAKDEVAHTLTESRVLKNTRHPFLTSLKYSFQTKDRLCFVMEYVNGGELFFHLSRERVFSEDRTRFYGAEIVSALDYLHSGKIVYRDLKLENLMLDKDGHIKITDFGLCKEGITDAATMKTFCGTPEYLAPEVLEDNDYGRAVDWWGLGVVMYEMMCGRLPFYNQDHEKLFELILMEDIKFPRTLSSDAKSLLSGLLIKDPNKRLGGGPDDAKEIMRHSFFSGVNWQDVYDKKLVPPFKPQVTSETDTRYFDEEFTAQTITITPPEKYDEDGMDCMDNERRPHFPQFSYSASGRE
For assay [16] the target is unchanged. As to conditions: at 10 µM.
Assay [17] deals with T6, Activin receptor type-1B (Homo sapiens) (UniProt P36896).
T6 sequence (whole entry): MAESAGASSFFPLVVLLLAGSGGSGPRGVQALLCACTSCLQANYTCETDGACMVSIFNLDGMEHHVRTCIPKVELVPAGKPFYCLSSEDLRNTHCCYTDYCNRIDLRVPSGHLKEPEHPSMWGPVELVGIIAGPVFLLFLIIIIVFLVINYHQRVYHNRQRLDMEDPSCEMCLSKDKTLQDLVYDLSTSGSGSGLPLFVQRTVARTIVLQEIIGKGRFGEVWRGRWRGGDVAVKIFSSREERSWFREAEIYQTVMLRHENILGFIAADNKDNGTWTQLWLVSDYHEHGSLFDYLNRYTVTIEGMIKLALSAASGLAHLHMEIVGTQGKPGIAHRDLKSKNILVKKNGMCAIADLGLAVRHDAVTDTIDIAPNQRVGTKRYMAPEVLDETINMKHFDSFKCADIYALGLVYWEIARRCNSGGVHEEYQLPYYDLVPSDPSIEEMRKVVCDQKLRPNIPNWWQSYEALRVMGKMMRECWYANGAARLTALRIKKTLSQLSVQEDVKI
As to conditions: at 10 µM.

In assay [18] the target is T6, Activin receptor type-1B (Homo sapiens). Particulars: at 1 µM.
The target of assay [19] is Platelet-derived growth factor receptor alpha (Homo sapiens) (UniProt P16234). As to conditions: at 1 µM.
Chain of Platelet-derived growth factor receptor alpha (Homo sapiens) (P16234 whole entry): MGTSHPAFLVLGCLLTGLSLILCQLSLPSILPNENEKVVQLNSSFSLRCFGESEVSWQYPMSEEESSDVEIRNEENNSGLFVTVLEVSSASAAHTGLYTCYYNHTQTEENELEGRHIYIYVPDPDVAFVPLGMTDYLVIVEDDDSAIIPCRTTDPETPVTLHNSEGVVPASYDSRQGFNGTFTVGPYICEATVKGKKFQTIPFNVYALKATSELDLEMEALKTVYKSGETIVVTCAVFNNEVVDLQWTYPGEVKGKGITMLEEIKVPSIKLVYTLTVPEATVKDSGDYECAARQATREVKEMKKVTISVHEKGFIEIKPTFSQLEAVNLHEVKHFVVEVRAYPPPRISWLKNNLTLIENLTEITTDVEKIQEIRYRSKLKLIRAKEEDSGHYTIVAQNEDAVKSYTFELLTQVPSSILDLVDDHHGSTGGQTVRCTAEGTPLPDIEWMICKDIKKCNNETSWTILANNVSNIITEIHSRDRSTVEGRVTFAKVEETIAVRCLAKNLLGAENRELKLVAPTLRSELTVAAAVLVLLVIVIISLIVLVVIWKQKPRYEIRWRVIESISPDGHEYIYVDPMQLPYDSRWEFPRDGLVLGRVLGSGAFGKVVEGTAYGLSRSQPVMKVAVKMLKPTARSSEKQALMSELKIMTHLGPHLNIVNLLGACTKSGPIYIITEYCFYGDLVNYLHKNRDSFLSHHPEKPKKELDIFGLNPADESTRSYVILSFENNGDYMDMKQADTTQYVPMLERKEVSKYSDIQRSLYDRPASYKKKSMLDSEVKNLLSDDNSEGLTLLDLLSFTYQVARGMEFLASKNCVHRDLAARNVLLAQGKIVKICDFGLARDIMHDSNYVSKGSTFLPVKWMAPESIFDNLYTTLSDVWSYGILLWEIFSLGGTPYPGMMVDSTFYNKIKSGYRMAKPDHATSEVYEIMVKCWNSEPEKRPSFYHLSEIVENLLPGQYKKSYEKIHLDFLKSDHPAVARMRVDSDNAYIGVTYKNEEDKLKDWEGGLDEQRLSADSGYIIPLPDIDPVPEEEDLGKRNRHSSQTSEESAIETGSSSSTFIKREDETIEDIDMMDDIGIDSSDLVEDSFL
The target is the same in assay [20]. As to conditions: at 10 µM.

Chain of ALK tyrosine kinase receptor (Homo sapiens) (Q9UM73 19-1620 limits assumed): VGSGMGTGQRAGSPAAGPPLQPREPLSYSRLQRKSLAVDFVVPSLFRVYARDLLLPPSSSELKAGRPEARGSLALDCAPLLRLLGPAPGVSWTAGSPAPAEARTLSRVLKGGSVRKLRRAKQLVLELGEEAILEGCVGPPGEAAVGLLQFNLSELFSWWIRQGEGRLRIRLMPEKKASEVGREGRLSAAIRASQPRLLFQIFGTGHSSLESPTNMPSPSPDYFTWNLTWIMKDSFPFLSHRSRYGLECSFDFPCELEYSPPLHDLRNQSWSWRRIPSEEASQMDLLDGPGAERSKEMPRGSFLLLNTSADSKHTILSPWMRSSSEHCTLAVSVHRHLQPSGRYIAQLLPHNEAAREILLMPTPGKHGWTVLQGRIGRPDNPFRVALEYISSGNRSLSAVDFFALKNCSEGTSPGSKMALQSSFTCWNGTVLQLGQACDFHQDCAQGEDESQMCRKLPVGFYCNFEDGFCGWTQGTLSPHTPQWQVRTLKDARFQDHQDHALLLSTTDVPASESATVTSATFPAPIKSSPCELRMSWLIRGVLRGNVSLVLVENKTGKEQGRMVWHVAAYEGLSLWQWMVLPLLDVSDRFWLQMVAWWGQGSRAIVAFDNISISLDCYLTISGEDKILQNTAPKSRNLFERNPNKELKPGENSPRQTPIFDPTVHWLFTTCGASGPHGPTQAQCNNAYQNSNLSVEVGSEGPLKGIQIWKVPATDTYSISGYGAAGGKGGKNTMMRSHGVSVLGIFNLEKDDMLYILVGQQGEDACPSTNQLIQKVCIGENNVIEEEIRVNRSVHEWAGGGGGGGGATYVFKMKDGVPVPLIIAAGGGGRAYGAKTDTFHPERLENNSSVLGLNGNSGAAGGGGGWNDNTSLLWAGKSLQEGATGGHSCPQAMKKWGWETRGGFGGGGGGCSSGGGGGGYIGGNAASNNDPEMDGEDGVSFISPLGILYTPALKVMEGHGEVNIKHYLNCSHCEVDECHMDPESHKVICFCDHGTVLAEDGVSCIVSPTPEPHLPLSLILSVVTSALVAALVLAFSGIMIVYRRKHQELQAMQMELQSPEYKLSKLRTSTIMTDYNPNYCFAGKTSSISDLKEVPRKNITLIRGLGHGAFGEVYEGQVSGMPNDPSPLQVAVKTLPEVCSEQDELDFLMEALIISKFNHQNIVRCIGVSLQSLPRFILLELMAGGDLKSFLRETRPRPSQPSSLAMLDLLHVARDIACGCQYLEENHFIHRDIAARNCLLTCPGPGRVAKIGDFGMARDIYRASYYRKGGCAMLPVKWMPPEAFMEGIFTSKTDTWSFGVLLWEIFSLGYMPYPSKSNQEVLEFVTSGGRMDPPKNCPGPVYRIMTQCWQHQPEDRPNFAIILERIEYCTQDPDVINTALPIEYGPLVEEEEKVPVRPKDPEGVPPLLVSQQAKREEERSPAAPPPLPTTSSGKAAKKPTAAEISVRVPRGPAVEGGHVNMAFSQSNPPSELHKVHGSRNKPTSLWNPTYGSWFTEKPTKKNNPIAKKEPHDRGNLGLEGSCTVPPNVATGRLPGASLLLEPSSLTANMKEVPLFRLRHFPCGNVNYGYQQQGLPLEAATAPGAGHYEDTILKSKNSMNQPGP
Chain of Platelet-derived growth factor receptor beta (Homo sapiens) (P09619 whole entry): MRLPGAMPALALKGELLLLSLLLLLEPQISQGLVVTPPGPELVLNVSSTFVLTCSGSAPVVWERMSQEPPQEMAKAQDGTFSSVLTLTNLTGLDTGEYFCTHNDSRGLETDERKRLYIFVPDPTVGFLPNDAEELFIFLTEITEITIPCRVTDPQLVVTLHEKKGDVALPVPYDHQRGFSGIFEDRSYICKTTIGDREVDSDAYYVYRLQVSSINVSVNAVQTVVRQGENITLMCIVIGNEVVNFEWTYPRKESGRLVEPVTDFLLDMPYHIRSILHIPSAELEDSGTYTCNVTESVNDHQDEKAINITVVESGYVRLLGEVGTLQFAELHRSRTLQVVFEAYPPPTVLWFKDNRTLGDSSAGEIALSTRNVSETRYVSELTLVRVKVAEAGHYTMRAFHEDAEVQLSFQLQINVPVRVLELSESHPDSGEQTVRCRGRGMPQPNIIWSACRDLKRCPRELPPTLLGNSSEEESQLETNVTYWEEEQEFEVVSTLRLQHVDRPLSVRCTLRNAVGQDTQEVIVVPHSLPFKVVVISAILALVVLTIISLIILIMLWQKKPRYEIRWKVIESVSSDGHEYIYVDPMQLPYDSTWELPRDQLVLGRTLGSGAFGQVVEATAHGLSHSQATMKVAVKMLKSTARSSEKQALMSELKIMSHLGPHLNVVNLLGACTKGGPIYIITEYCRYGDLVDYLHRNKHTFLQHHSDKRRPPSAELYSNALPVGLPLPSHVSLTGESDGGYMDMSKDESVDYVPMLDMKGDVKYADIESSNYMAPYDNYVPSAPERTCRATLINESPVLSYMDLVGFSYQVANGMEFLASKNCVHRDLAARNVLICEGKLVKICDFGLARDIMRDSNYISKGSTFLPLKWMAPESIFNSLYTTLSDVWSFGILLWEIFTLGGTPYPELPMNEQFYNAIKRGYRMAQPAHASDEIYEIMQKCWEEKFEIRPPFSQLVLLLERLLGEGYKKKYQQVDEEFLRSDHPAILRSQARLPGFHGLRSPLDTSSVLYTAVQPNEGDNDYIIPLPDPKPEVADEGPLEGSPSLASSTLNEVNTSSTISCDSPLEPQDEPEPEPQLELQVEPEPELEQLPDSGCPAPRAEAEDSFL

`CC(C)c1nn(-c2c(Cl)cccc2Cl)c2nc(Cc3ccc(OCCO)cc3)[nH]c(=O)c12`: the residual activity in assay [1] worked out at 42%; in assay [2], 93%; in [3], 71%; in assay [4], 87%; in assay [5], 74%; in [6], 96%. For the same compound, the residual activity in assay [7] turned out to be 72%; in [8] it was 95%; in assay [9], 103%; in assay [10], 105%; in assay [11], 101%; in assay [12], 99%. Further, the residual activity in [13] turned out to be 90%; in [14], 89%; in assay [15] it was 93%; in [16], 89%.
For `O=c1cc(N2CCOCC2)oc2c1ccc1ccccc12`, the residual activity amounted to 104% in assay [17]; 110% in assay [2]; 94% in assay [3]; 105% in assay [4]; 90% in assay [5]; 101% in assay [6]. The residual activity was found to be 85% in assay [7]; 88% in assay [8]; 98% in assay [9]; 101% in assay [13]; 104% in [14]; 111% in [15]. Moreover, in [16], the residual activity is 102%.
For `CSc1nc(-c2ccc(F)cc2)c(-c2ccnc(NC(C)c3ccccc3)c2)[nH]1` (stereo not drawn), the residual activity amounted to 56% in assay [1]; 88% in assay [2]; 59% in assay [3]; 80% in assay [4]; 56% in assay [5]; 101% in assay [6]. Further, the residual activity came out at 60% in [7], 101% in assay [8], 101% in [13] and 133% in assay [14].
Take `NCCNc1ncc(C(N)=O)c(Nc2cccc(C(F)(F)F)c2)n1`: the residual activity in [18] was 136%; in assay [6], 45%; in assay [7], 13%; in assay [19], 107%; in assay [20] it was 74%; in [13] it was 114%. Further, the residual activity in assay [14] is 141%; in [16], 43%.
As to `COc1ccc(Cl)cc1NC(=O)Nc1cc(C)nc2ccccc12`, the residual activity in assay [1] came to 58%; in [2], 88%; in assay [3] it was 78%; in assay [5] it was 91%; in assay [6], 94%; in [7] it was 92%.
Take `CC(C)[C@H](CO)Nc1nc(Nc2cc(N)cc(Cl)c2)c2ncn(C(C)C)c2n1`: the residual activity was determined as 122% in assay [18]; 117% in [17]; 87% in assay [4]; 50% in assay [5]; 44% in assay [6]; 13% in assay [7]. The residual activity in [10] came out at 92%; in assay [13], 93%; in assay [14], 87%.
For the compound `O=C1Nc2ccc(Cl)cc2/C1=C/c1cc(Cl)c(O)c(Cl)c1`, the residual activity in assay [1] is 19%; in [2] it was 79%; in [3], 40%; in assay [4], 77%; in assay [5], 40%; in assay [6] it was 69%. For the same compound, the residual activity turned out to be 50% in [7]; 93% in assay [8]; 60% in assay [19]; 10% in [20]; 75% in [9]; 25% in assay [10]. The residual activity was determined as 68% in [13], 66% in [14], 96% in [15] and 80% in assay [16].
As for `Nc1n[nH]c2nc3ccccc3nc12`, the residual activity came to 51% in [1]; 86% in [2]; 83% in assay [3]; 88% in assay [4]; 86% in assay [5]; 87% in assay [6]. Further, the residual activity worked out at 40% in [7], 85% in [12], 87% in assay [15] and 93% in [16].
